# Assay outcomes (PubChem BioAssay)
# Sfp PPTase inh: inhibitors of Bacillus subtilis Sfp phosphopantetheinyl transferase; Biochemical Sfp PPTase activity, qHTS; Potency, µM, for inactives: largest response in the series, negative = inhibition, actives largely listed as inhibitors; Q9F4F7; actives 3.5% (n = 310,000);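 further: the enzyme is Sfp with the accession as filed and its product quenches rhodamine fluorescence; potency means the concentration at half of the fitted maximal effect; 0% = enzyme reaction without inhibitor and -100% = no enzyme wells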
#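 Buffer: 50 mM Hepes-Na pH 7.6, 10 mM MgCl2, 0.01% Nonidet P-40, 0.01% BSA. Enzyme 15 nM, pre-exposed to compound 15 min; substrates then added and fluorescence change tracked over 30 min.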
# Tau fluor cs: counter-screen for tau fibril formation inhibitors; Potency, µM (doses to about 57.7 µM), without a hit: at the top dose activity change, negative = decrease; tau K18 P301L Alexa594 fluorescence, heparin fibrillization; actives 0.93% (n = 280,000); AID 1463; further: potency means the concentration at half of the fitted maximal effect; nearly all actives have a fitted effect of over 55% in size
#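 Human tau K18 P301L (15 uM unlabeled, 0.24 uM Alexa 594-labeled) in 100 mM sodium acetate pH 7 with 20 uM heparin, 6 hr at 37 C. ThT 30 uM added, 1 hr ambient; Alexa 594 FP and total fluorescence read at 555/632 nm.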
# Tau FP inhib: blocks human tau fibril formation measured by polarization; K18 P301L tau heparin fibrillization, Alexa594 FP, 6 h; Potency, µM (doses to about 57.7 µM), for inactives: top-dose activity, negative = inhibition, hits mostly inhibitors; actives 0.39% (n = 280,000); AID 1468; further: potency means the concentration at half of the fitted maximal effect; nearly all actives have a fitted effect of over 55% in size
# Target sequence (P10636 561-689 P618L limits assumed): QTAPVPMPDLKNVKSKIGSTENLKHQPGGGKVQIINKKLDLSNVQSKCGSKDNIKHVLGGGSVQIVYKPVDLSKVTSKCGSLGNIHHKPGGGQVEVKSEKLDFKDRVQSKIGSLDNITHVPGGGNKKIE
#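 Compound effects on tau fibrillization are measured by Alexa 594 fluorescence polarization (ex 555, em 632 nm). K18 P301L tau is used at 15 uM with 0.24 uM labeled tracer, and 20 uM heparin induces aggregation over 6 hr at 37 C.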
# Coupling enz: inhibits coupling enzyme system, counter-screen for aldolase hits. activity change, negative = inhibition, % at 58.2 µM, hits read low. AID 2472. coupling enzyme system counterscreen, AmpLite Red fluorescence. actives 0.67% (n = 290,000); in the data active means activity change below about -30%
#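 Final compound at 57.5 uM, incubated 10 min at RT with coupling enzyme reagent (glyceraldehyde-3-phosphate), then 20 min with substrate and AmpLite Red detection. Fluorescence read at 525/598 nm; tests interference with the coupling assay, not aldolase inhibition.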
# Tau ThT inhib: tau fibrillization inhibition (ThT binding); P10636; recombinant tau K18 P301L (four-repeat tau fragment), heparin-induced fibrillization, ThT fluorescence; Potency, µM (series often up to 57.4 µM), inactives show at the highest dose activity, negative = inhibition, usual class: inhibitors; actives 2.1% (n = 270,000); further: potency means the concentration at half of the fitted maximal effect; nearly all actives have a fitted effect of over 55% in size
#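 Heparin-induced fibrillization of the P301L-mutant K18 repeat-domain fragment of human tau was followed by ThT binding in quantitative high-throughput format.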
# Active calls of the source: *; ? = inconclusive; · = not tested or not shown; ! = not active in a repeat; [ ] = remark or other dose. Compounds with a hit are over-represented: about 5.2% of the library has one in this group of screens. Unless noted, the call rests on the fitted dose curve; in most records, active means well fitted curve in the direction sought with a large enough effect; inconclusive means small, poorly fitted or top-dose-only effect, or another doubt; inactive means no such curve, though single readings can be large; an effect the other way counts as inactive or inconclusive. Unless noted, on the % scale 0 is the no-effect control and ±100 the full control effect.
SMILES,Sfp PPTase inh,Tau fluor cs,Tau FP inhib,Coupling enz,Tau ThT inhib
CC1(C)CC(=O)C2=C(C1)O[C@@]1(CCCCN3C(=O)c4ccccc4C3=O)Cc3ccccc3C2O1,2.6%,·,·,-1.7,·
CC(C)(C)OC(=O)[C@H](Cc1ccccc1)NC(=O)c1[nH]cnc1C(=O)Nc1cccc(Cl)c1,26.4%,?,22.4µM*,-3.1,16.2%
COc1ccc(C(=O)N/N=C/c2cc3ccccc3[nH]c2=S)cc1,-8.4%,?,-6.8%,0.6,3.98µM*
CCOC(=O)c1sc(N(Cc2ccccc2)C(=O)COC(=O)c2ccc(O)cc2)nc1C,-4.2%,?,14.1µM*,-1.9,-3.0%
CCCCCCN(CCCCCC)C(=O)Cc1c(-c2ccc(Cl)cc2)[nH]c2ccc(Cl)cc12,15.9%,-13.2%,-11.9%,-1.0,-3.2%
Cc1cccc(OCC(=O)NCc2ccc3c(c2)CCN3C(=O)c2ccccc2)c1,·,-4.3%,7.1%,·,-11.9%
CCOC(=O)c1c(-c2ccccc2)csc1NC(=O)CCN1C(=O)c2ccccc2C1=O,17.3%,2.1%,7.6%,0.3,2.5%
CCOC(=O)C(CCc1ccccc1)NC(C)C(=O)N1Cc2cc(OC)c(OC)cc2CC1C(=O)O (stereo not drawn),17.6%,·,·,1.2,·
COc1cccc(NC(=O)/C=C/c2ccco2)c1,35.5µM*,-14.9%,-11.2%,-7.3,?
Cc1c(Cl)cccc1NC(=O)CSc1ccc(-c2ccccn2)nn1,·,7.9%,-4.6%,·,10.0%
O=C(/C=C/C(=O)Oc1ccccc1C(=O)O)Oc1ccccc1C(=O)O,-5.5%,-13.0%,25.1µM*,-0.1,25.1µM*
CCOC(=O)CSc1nc2sc3c(c2c(=O)n1Cc1ccccc1)CCC(C(C)(C)C)C3 (stereo not drawn),·,0.3%,-3.2%,·,0.9%
O=C(CSc1ncc2c(n1)-c1ccccc1N(Cc1ccc(F)cc1)S2(=O)=O)NCc1ccccc1,·,5.8%,-19.4%,·,15.6%
CCOc1cccc(C(=O)NNC(=O)C2C3C=CC(C3)C2C(=O)O)c1 (stereo not drawn),35.5µM*,·,·,·,·
COCCNC(=O)c1ccc2c(=O)n(CCCN3CCCC3=O)c(=S)[nH]c2c1,50.1µM*,-5.6%,-3.8%,2.0,-3.7%
COc1ccc(C2c3c(-c4ccccc4O)n[nH]c3C(=O)N2Cc2ccco2)cc1 (stereo not drawn),-29.4%,?,-4.3%,0.7,-0.3%
CC(C)CN(C[C@@H](O)[C@H](Cc1ccccc1)NC(=O)O[C@H]1CO[C@H]2OCC[C@H]21)S(=O)(=O)c1ccc(N)cc1,11.8%,·,·,·,·
Cc1cccc(-c2nsc(SCC(=O)Nc3nccs3)n2)c1,50.1µM*,-11.3%,-4.2%,-0.9,-10.9%
COc1cc(SC)ccc1C(=O)NCCOc1c(C)cc(C)cc1C,50.1µM*,-19.6%,-5.9%,-1.5,15.8µM*
Cc1cc(SCc2cccc([N+](=O)[O-])c2)nc(=O)[nH]1,5.4%,·,·,·,·
Cc1ccccc1-n1c(C)cc(/C=N/Nc2ccc([N+](=O)[O-])cn2)c1C,8.3%,?,3.5%,-1.5,4.47µM*
COc1ccc(OC)c(C2CC(=O)N3CN(c4ccccc4)CSC3=C2C#N)c1 (stereo not drawn),4.47µM*,?,15.8µM*,-18.1,28.2µM*
CCc1ccc2occ(CC(=O)Nc3ccc(OC)c(Cl)c3)c2c1,·,25.1µM*[quencher],?,·,?
CC1=NOC(=O)/C1=C/c1ccc(O)c(Br)c1,-29.3%,·,·,8.8,·
Cc1ccc(CNC(=O)CCS(=O)(=O)c2cc(Br)cc3c2N(C(=O)C2CC2)CC3)cc1,·,-13.2%,5.5%,·,-11.4%
SMILES,Sfp PPTase inh,Tau fluor cs,Tau FP inhib,Coupling enz,Tau ThT inhib
Cc1ccccc1CN1CCN(CC2CC3C=CC2C3)CC1 (stereo not drawn),79.4µM*,-8.0%,-3.9%,0.2,-5.0%
CCC(C)(C)n1nnnc1C(c1ccc(O)c(OC)c1)N1CCN(c2nc3ccccc3s2)CC1 (stereo not drawn),39.8µM*,-20.2%,-14.8%,-1.9,?
CC(C)c1onc(C(=O)Nc2sc3c(c2C#N)CCC3)c1[N+](=O)[O-],56.2µM*,-18.1%,1.4%,7.5,?
Cc1ccc(O)c(-c2n[nH]c3c2C(c2ccc(F)cc2)N(Cc2ccco2)C3=O)c1 (stereo not drawn),·,14.1µM*[quencher],4.0%,·,?
Cc1ccc(S(=O)(=O)C(CNC(=O)C(=O)NCCc2ccc(F)cc2)c2cccs2)cc1 (stereo not drawn),·,-8.2%,-14.3%,·,-2.0%
Cc1cccc(S(=O)(=O)c2c(N)n(Cc3ccco3)c3nc4ccccc4nc23)c1,?,?,-4.5%,0.4,?
O=C(Cn1ncc2c1-c1ccccc1OC2)N(Cc1ccco1)C1CCCCC1,-10.0%,-9.3%,-8.1%,-1.0,?
On1onc2c3cc(-c4ccccc4)nc3ccc21,-7.7%,12.6µM*[quencher],?,-11.9,3.98µM*
O=C(NCc1ccc(Cl)cc1)C(=O)NCC(c1cccnc1)N1CCN(c2ccccc2)CC1 (stereo not drawn),·,-11.4%,3.9%,·,-16.3%
CSc1ccccc1N=Cc1nc(-c2ccccc2)oc1O,-25.9%,?,-10.7%,-10.2,20µM*
Cc1cc(/C=N/NC(=O)c2ccncc2)c(C)n1-c1ccccc1,9.0%,-10.8%,-0.8%,-4.2,-16.0%
Cc1cccc(NC(=O)c2ccc(Cn3nc(N4CCN(c5ccccc5)CC4)ccc3=O)o2)c1C,·,-27.8%,-7.7%,·,?
CCOC(=O)c1cccnc1SC(CC)C(=O)N1CCOCC1 (stereo not drawn),11.3%,-13.1%,-6.2%,0.0,-19.2%
CCCNC(=O)Nc1cc(OCC)c(N2CCOCC2)cc1OCC,-8.1%,-12.3%,-6.7%,-52.7*,-3.6%
O=C(Cc1cc(=O)[nH][nH]1)N/N=C/C(Cl)=C/c1ccccc1,14.8%,?,?,7.7,2.82µM*
CC(=O)N1CCN(c2csc3ccc(Cl)cc3c2=O)CC1,·,-9.9%,8.5%,·,?
COc1ccc(OCCn2cc(/C=N/NC(=O)c3ccncc3)c3ccccc32)cc1,-13.1%,12.6µM*[quencher],15.1%,-1.2,?
S=C(Nc1ccccc1)Nc1ccc(OCc2ccc(Cl)cc2Cl)cc1,-8.1%,14.1µM*[quencher],-1.3%,-2.0,?
CCOC(=O)c1ccccc1NC(=O)NCc1c(-n2cccc2)sc2c1CCCC2,·,-17.3%,4.3%,·,?
CNC(=S)NNS(=O)(=O)c1ccc(OC)cc1OC,25.1µM*,-3.1%,2.6%,0.2,4.2%
COc1ccccc1N=Nc1nc(-c2ccccc2)c(-c2ccccc2)[nH]1,-3.4%,?,3.2%,0.9,3.55µM*
Cc1ccc(NC(=O)Cn2nc(C)c3nn(-c4ccc(Cl)cc4)c(C)c3c2=O)cc1F,·,-26.3%,-4.8%,·,-3.2%
COc1ccc2c(C)cc3n[nH]c(=S)n3c2c1,15.8µM*,-22.2%,4.9%,1.9,?
CSc1oc(-c2ccco2)nc1S(=O)(=O)c1ccc(C)cc1,-13.0%,·,·,-5.3,·
Cc1cccc(C)c1NC(=O)CN(CC(=O)O)CC(=O)O,44.7µM*,·,·,·,·
CCC1CN(C(=O)N2CCC(C(=O)N3CCN(c4cc(C)ccc4C)CC3)CC2)c2ccccc2O1 (stereo not drawn),·,?,14.9%,·,-9.0%
CCCCN(C(=O)NC(=O)Nc1nc2ccc(OC)cc2s1)S(C)(=O)=O,56.2µM*,-10.0%,-2.9%,0.7,4.6%
